# Values joined by “and” are separate entries in the source; they are usually repeats but may differ in a detail not shown here. Identical values can stand only once. Values without a mark were called inactive. Inconclusive results are not listed. Active and inactive are the calls of the source. Unless noted, calls come from the whole dose curve; as a rule, active = well fitted curve in either direction with a large enough effect (not every such curve was filed as active); inconclusive = small, poorly fitted or top-dose-only effect, or another doubt; inactive = flat fitted curve, though single readings scatter.
# How the values were obtained:
# [1] = molecular target: Lysosomal acid glucosylceramidase (Homo sapiens) (UniProt P04062); assay: Glucocerebrosidase-p2 (AID 348; in the data active = potency below about 10 µM; note: potency is the fitted concentration of half-maximal effect); details: purified GBA, blue fluorogenic substrate, 40 min
# Sequence of Lysosomal acid glucosylceramidase (Homo sapiens) (P04062 whole entry, looked up): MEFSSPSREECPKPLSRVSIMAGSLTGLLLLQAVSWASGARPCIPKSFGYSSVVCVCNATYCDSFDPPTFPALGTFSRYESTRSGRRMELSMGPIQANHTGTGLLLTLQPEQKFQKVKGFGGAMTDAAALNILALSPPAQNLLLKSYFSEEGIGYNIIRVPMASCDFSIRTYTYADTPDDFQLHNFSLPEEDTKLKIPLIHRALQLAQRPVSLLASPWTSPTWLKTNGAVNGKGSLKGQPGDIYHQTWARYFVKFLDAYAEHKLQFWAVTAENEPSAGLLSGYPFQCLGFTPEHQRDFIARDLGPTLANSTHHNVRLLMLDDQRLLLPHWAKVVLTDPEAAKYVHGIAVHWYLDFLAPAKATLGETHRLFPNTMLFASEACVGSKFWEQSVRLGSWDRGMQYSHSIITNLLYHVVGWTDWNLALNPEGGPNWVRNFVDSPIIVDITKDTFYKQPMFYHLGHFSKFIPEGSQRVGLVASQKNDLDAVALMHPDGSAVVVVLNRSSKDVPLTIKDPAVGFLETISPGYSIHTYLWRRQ
# Summary of the method: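 Compounds titrated from 0.6 nM upwards against 0.2 nM enzyme in pH 5.9 citric acid/KH2PO4, taurocholate, tween-20; blue fluorogenic substrate 80 uM, 40 min room temperature, stopped and read Ex 365/Em 440 for AC50.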
# [2] = AP1 Signaling Pathway (AID 357); details: ME-180 AP-1-bla reporter, EGF-induced, beta-lactamase ratio, 5 h; at 7.69 µM (top of the series) unless noted;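 note: ME-180 reporter cells stimulated with EGF at its EC50 level; % is set by controls: 0 for no effect and ±100 for the full control effect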
# Summary of the method: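 Titration-series screen for positive or negative modulators of EC50 EGF-induced signaling in ME-180 cells carrying an AP-1-driven beta-lactamase reporter. After 5 hours at 37 degrees Celsius, CCF4 460nm/530nm emission ratio gave %Activity; AC50 values derived.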
# [3] = molecular target: Cytochrome P450 1A2 (Homo sapiens) (UniProt P05177); assay: p450-cyp1a2 (AID 410; calls by dose curve; note: potency is the fitted concentration of half-maximal effect;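 for activity change, negative = inhibition: -100% = full effect of reference inhibitor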); details: recombinant CYP1A2, luciferin-ME demethylation, luminescence; series mostly up to 11.4 µM
# Sequence of Cytochrome P450 1A2 (Homo sapiens) (P05177 whole entry, looked up): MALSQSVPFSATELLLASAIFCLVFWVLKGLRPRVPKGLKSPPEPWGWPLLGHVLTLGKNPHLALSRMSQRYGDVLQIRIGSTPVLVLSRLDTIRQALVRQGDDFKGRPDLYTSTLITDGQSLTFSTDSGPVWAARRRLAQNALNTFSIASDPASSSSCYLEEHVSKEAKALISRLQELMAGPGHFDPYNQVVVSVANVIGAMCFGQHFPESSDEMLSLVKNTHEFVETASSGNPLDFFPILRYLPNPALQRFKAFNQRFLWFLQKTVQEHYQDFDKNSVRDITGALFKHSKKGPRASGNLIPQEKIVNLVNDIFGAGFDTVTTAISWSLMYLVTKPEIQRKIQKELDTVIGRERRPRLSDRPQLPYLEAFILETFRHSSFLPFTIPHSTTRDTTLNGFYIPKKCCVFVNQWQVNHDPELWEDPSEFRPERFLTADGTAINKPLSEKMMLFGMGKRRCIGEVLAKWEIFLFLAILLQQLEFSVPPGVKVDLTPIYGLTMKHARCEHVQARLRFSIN
# Summary of the method: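 Human CYP1A2 (20nM) demethylated Luciferin-ME at its Km (100uM) in 100mM KPO4. After 10 min compound preincubation, NADPH regeneration ran the reaction 60 min at room temperature. Luciferin was read by luminescence, normalized to 57 uM furafylline.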
# [4] = NFAT Signaling Pathway (AID 444); details: Jurkat NFAT-bla M1, carbachol, beta-lactamase ratio, 5 h; at 7.69 µM (top of the series) unless noted;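 note: carbachol stimulus at about its EC50 of 1 µM final; % is set by controls: 0 for no effect and ±100 for the full control effect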
# Summary of the method: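 Jurkat cells with NFAT-driven β-lactamase reporter and co-expressed M1 receptor, stimulated with carbachol (final 1 uM, ~EC50), compound titration, 5 h at 37 °C. CCF4 loaded 1 h at RT; 460/530 nm ratio gave %activity and AC50.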
# [5] = Stat Signaling Pathway (AID 446); details: ME-180 SIE beta-lactamase reporter, IL-6 stimulated, 5 h; at 7.69 µM (top of the series) unless noted;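 note: ME-180 cervical cancer cells given 40 pM IL-6 alongside compound; SIE-controlled beta-lactamase reporter measured as 460/530 nm FRET emission ratio; % is set by controls: 0 for no effect and ±100 for the full control effect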
# Summary of the method: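 Reporter line: ME-180 cervical carcinoma, SIE-beta-lactamase. Treatment: compound with 40 pM IL-6, 5 hrs, 37 C, in low-serum OPTI-MEM with 10 mM HEPES pH 7.3. Detection: 460/530 nm fluorescence.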
# [6] = molecular target: Glucocorticoid receptor (Homo sapiens) (UniProt P04150); assay: GR-GFP Redistribution (AID 450;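 active = compounds whose dose series gives a full or clear partial fitted curve of increased nuclear translocation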; note: potency is the fitted concentration of half-maximal effect); details: U2OS GR-GFP nuclear translocation, laser cytometry, 2 h
# Sequence of Glucocorticoid receptor (Homo sapiens) (P04150 whole entry, looked up, the tested form may be a part): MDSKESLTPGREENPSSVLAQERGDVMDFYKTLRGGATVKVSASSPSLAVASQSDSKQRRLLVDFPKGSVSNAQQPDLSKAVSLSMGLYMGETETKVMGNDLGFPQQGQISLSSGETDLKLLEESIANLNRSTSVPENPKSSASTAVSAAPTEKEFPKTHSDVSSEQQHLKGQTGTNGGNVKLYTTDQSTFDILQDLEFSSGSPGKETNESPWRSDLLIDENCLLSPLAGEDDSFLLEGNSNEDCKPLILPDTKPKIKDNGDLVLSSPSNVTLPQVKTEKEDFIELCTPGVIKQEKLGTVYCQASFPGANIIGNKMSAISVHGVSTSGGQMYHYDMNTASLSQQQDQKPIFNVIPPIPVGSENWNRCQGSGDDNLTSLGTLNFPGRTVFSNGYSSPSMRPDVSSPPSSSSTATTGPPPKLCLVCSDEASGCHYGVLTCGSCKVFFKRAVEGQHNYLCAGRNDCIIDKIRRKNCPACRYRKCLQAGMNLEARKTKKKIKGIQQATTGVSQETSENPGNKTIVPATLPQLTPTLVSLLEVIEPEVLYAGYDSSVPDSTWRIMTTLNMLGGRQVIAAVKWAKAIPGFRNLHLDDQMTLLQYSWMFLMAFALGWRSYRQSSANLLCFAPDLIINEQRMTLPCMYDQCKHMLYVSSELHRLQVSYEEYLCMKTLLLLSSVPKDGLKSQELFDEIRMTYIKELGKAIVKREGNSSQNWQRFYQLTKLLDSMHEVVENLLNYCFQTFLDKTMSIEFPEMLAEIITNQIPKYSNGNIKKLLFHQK
# [7] = molecular target: Glucocorticoid receptor (Homo sapiens) (UniProt P04150); assay: GR-EFC Redistribution (AID 451; calls by dose curve; note: potency is the fitted concentration of half-maximal effect); details: CHO-K1 GR-EFC translocation, beta-gal luminescence, 2 h
# Summary of the method: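 CHO-K1 cells expressing nuclear EA and GR-ED fragments of b-gal; compounds titrated up to 46 uM final, 2 h at 37 C. GR nuclear translocation read as complemented b-gal luminescence after 1 h RT detection.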
# [8] = molecular target: Mitogen-activated protein kinase 10 (Mus musculus) (UniProt Q61831); assay: JNK3 AlphaScreen Assay (AID 530); details: JNK3 lysate, c-Jun phosphorylation; series mostly up to 11.4 µM;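 note: kinase came from lysate of stimulated human HepG2 cells; signal reports phosphorylation of biotinylated GST-cJun 1-79 at Ser73 with 10 µM ATP; % is set by controls: 0 for no effect and ±100 for the full control effect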
# Summary of the method: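 qHTS format: compounds tested as titrations against IL-1beta/TNF-alpha-activated HepG2 lysate JNK3 with biotin-GST-cJun substrate and 10 uM ATP at room temperature. Loss of anti-phospho-cJun AlphaScreen signal indicates inhibition.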
# [9] = molecular target: 3',5'-cyclic-AMP phosphodiesterase 4B (Homo sapiens) (UniProt Q07343); assay: qHTS Assay for Inhibitors of PDE-IV (AID 607; active = well fitted activation curve with a large enough effect in the main read-out, with a control signal flat, not every such curve was filed as active; note: % of control where 0% means no effect); details: HEK293 ACTOne CNG channel cells, membrane potential fluorescence; series mostly up to 22.9 µM
# Sequence of 3',5'-cyclic-AMP phosphodiesterase 4B (Homo sapiens) (Q07343 whole entry, looked up): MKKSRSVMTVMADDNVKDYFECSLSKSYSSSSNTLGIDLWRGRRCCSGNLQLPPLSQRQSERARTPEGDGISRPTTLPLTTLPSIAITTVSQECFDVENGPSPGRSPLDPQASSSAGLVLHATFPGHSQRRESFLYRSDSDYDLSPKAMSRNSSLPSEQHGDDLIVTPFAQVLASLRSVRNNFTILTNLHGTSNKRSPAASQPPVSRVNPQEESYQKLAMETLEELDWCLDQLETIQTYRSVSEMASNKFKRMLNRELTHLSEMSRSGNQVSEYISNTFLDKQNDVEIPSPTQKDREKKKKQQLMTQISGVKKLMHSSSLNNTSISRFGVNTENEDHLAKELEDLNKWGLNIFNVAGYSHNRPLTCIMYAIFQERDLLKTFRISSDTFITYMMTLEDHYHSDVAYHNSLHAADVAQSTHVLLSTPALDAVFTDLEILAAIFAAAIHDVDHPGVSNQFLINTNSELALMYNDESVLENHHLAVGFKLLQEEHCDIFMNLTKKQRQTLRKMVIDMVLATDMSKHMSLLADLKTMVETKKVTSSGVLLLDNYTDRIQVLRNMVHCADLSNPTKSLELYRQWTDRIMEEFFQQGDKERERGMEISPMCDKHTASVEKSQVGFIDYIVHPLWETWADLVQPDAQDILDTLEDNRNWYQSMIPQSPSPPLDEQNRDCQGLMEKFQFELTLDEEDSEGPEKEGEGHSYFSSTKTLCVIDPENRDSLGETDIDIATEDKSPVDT
# Summary of the method: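 Cell-based read-out of cAMP via a modified cyclic nucleotide-gated channel and membrane potential dye (535/590 nm) in HEK293 cells expressing PDE4 endogenously. Compounds tested up to 22.9 uM final; 100 uM RO 20-1724 reference.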
SMILES,Potency [1],"activity change, negative = inhibition [2]",Potency [3],"activity change, negative = inhibition [4]","activity, negative = inhibition [5]",Potency [6],Potency [7],Potency [8],Potency [9],"activity change, negative = inhibition [3]"
COc1cc(NCCC(=O)O)c2ncccc2c1,> 11.4 µM,2.4%,inactive,2.69%,-1.17%,> 46 µM,> 9.22 µM,inactive,inactive,
O=C(O)CCCSc1ccccc1,> 11.4 µM,-2.81%,inactive,-1.05%,4.11%,> 46 µM,> 9.22 µM,inactive,inactive,
O=C(O)C[C@H]1OCC=C2C[N@@+]3([O-])CC[C@]45c6ccccc6N[C@@H]4[C@@H]1[C@H]2C[C@H]53,> 11.4 µM,9.8%,,1.94%,3.39%,> 46 µM,> 9.22 µM,inactive,inactive,-14.3% [at 2.29 µM]
Nc1nc(N)c2[nH]cnc2n1 (tested in a mixture with another compound),> 11.4 µM,4.54%,,20.2%,4.45%,> 46 µM,> 9.22 µM,inactive,inactive,-5.5% [at 2.29 µM]
NC(=S)SCCC(=O)O,> 11.4 µM,11.1%,1.58 µM (active),14.5%,14.5%,> 46 µM,> 9.22 µM,inactive,inactive,
O=[N+]([O-])c1nccn1C[C@H](O)CN1CCCCC1,> 11.4 µM,21.1%,inactive,0.912%,6.06%,> 46 µM,> 9.22 µM,inactive,inactive,
O=C(O)CCSC1=NCCN1,> 11.4 µM,1.39%,inactive,4.68%,6.09%,> 46 µM,> 9.22 µM,inactive,inactive,
O=C(O)/C=C\C(=O)Nc1ncn[nH]1,> 11.4 µM,8.44%,inactive,2.25%,2.6%,> 46 µM,> 9.22 µM,inactive,inactive,
CCN=C(N)CSS(=O)(=O)O,> 11.4 µM,9.8%,inactive,-7.3%,-20%,> 46 µM,> 9.22 µM,inactive,inactive,
Clc1ccccc1C(Nc1cnccn1)Nc1cnccn1,> 11.4 µM,8.81%,,6.25%,-2.8%,> 46 µM,> 9.22 µM,inactive,inactive,-18% [at 2.29 µM]
N=C(N)SCCc1ccncc1,> 11.4 µM,3.09%,,-0.295%,3.81%,> 46 µM,> 9.22 µM,inactive,inactive,-17.8% [at 2.29 µM]
O=C(O)[C@@H]1[C@@H](C(=O)Nc2ncccn2)[C@@H]2C=C[C@@H]1O2,> 11.4 µM,-0.979%,,0.85%,9.29%,> 46 µM,> 9.22 µM,inactive,inactive,-13.2% [at 2.29 µM]
O=C(O)CCCCn1ccc(=O)[nH]c1=O,> 11.4 µM,9.63%,inactive,-9.32%,4.56%,> 46 µM,> 9.22 µM,inactive,inactive,
O=[N+]([O-])c1ccccc1N=Nc1c(O)[nH]c2ccc(S(=O)(=O)O)cc12,> 11.4 µM,-1.77%,1 µM (active),11%,-1.49%,> 46 µM,> 9.22 µM,inactive,inactive,
O=C(O)C1(Nc2ccc(Cl)cc2)CCCC1,> 11.4 µM,-1.27%,inactive,7.56%,5.72%,> 46 µM,> 9.22 µM,inactive,inactive,
c1ccc([C@H](CCN2CCCC2)c2ccccn2)cc1,> 11.4 µM,-0.626%,inactive,-26.3%,0.606%,> 46 µM,> 9.22 µM,inactive,inactive,

SMILES,Potency [1],"activity change, negative = inhibition [2]",Potency [3],"activity change, negative = inhibition [4]","activity, negative = inhibition [5]",Potency [6],Potency [7],Potency [8],Potency [9],"activity change, negative = inhibition [3]"
Cn1c(N)c(N=Nc2ccc(S(N)(=O)=O)cc2)c(=O)n(C)c1=O,> 11.4 µM,12.7%,,16.4%,24.3%,> 46 µM,> 9.22 µM,inactive,inactive,-12.8% [at 2.29 µM]
CC(C)(CO[C@H]1C[C@H]2CC[C@@]1(C)C2(C)C)[N+](=O)[O-],> 11.4 µM,-1.64%,inactive,7.34%,-3.85%,> 46 µM,> 9.22 µM,inactive,inactive,
CN(C)c1ccc(C2N([C@H](C#N)c3ccc(N(C)C)cc3)CCCN2[C@@H](C#N)c2ccc(N(C)C)cc2)cc1 (some centres undefined),> 11.4 µM,0.74%,5.01 µM (active),-11.3%,6.93%,> 46 µM,> 9.22 µM,inactive,inactive,
O=[N+]([O-])c1ccc2c(c1)Cc1cc(N=Cc3ccc4c(c3)OCO4)ccc1-2,> 11.4 µM,-3.82%,0.794 µM (active),-8.54%,-4.51%,> 46 µM,> 9.22 µM,inactive,inactive,
CC(C)(C[C@@]1(C)NC(=O)NC1=O)OCc1ccccc1,> 11.4 µM,-2.92%,,-0.038%,0.608%,> 46 µM,> 9.22 µM,inactive,inactive,-12.1% [at 2.29 µM]
OC[C@@H](O)CNc1ncnc2ccccc12,> 11.4 µM,-1.31%,inactive,9.96%,2.66%,> 46 µM,> 9.22 µM,inactive,inactive,
CN(CC(=O)O)Cc1oc(CO)cc(=O)c1O,> 11.4 µM,6.02%,inactive,10%,5.1%,> 46 µM,> 9.22 µM,inactive,inactive,
CN(C)CN1C(=O)S/C(=C2/C(=O)N(CN(C)C)c3ccccc32)C1=O,> 11.4 µM,-4.12%,0.794 µM (active),9.46%,-0.139%,> 46 µM,> 9.22 µM,inactive,inactive,
Oc1cccnc1CN1CCCCC1,> 11.4 µM,-3.72%,inactive,11.7%,16.8%,> 46 µM,> 9.22 µM,inactive,inactive,
CCn1c2ccccc2c2nnc(NCCCO)nc21,> 11.4 µM,7.47%,1.58 µM (active),10.3%,1%,> 46 µM,> 9.22 µM,inactive,inactive,
N[C@@H](CSC(=O)c1ccccc1)C(=O)O,> 11.4 µM,-5.26%,inactive,3.72%,4.69%,> 46 µM,> 9.22 µM,inactive,inactive,
Nc1nc(SCc2ccccc2Cl)cc(C(=O)O)n1,> 11.4 µM,-13.8%,,1.52%,4.58%,> 46 µM,> 9.22 µM,inactive,inactive,6.2% [at 2.29 µM]
C#CCSc1n[nH]c(-c2ccco2)n1,> 11.4 µM,-2.21%,2 µM (active),15.4%,-3.07%,> 46 µM,> 9.22 µM,inactive,inactive,
O=C(O)C1=C/C(=C(/c2ccccc2)c2cc(C(=O)O)c(O)c3ccccc23)c2ccccc2C1=O,> 11.4 µM,1.91% and 8.74%,inactive,12% and -21.2%,2.38% and 8.71%,> 46 µM,> 9.22 µM,inactive,inactive,
CC(C)(C)c1ccc(OC(=O)Nc2ccc(O)c(C(=O)O)c2)cc1,> 11.4 µM,-0.0209%,,6.49%,0.0223%,> 46 µM,> 9.22 µM,inactive,inactive,6.5% [at 2.29 µM]

# — PubChem BioAssay (NCATS)
